Compounds with a hit are over-represented: about 4% of the library has one in this group of screens.
NLRP3 yeast inh – NALP3 inflammasome inhibitors in reconstituted yeast, primary screen, luminescence, uHTS; 330,000 compounds, 0.39% hits; Yeast reconstituted NLRP3/ASC/caspase-1, beta-gal luminescence, 24 h; inhibition, % at 10 µM;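 active means inhibition of 50% or more; inactive means inhibition below 50%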
tim23-1 inh – growth inhibitors of tim23-1 mutant yeast, primary screen, luminescence, uHTS; AID 463212, 2010; inhibition, % at 20 µM; 330,000 compounds, 1.3% hits; S. cerevisiae tim23-1 growth, BacTiter-Glo luminescence, 24 h;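 active means growth inhibition of the mutant yeast at or above 50%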;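 further: temperature-sensitive mutant grown at 25 °C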
NALP1 inh – NALP1 inflammasome inhibitors in reconstituted yeast, colorimetric, S. cerevisiae, triplicate retest; S. cerevisiae NALP1/ASC/caspase-1 growth, X-gal OD620, 72 h; inhibition, % at 10 µM; 280,000 compounds, 0.61% hits; in the data active means inhibition mostly above about 24%, no sharp cut-off; inactive means mostly below about 32%
tim10-1 inh – growth inhibitors of tim10-1 mutant yeast, primary screen, luminescence, uHTS. S. cerevisiae tim10-1 ts strain growth, BacTiter-Glo, 24 h. inhibition, % at 20 µM. 330,000 compounds, 2.2% hits. AID 463190, 2010;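 active means inhibition of at least 40%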;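 further: mutant grown at 25 °C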
TIM10 inh – growth inhibitors of isogenic TIM10 control yeast, primary screen, counter-screen for tim10-1 yeast inhibitor project, luminescence, uHTS. inhibition, % at 10 µM. AID 463195, 2010. S. cerevisiae TIM10 strain growth, BacTiter-Glo luminescence, 24 h. 330,000 compounds, 1.4% hits;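 active means inhibition of 40% or more at the single tested concentration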;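 further: wild-type TIM10 isogenic control strain grown at permissive 25 °C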
tim10-1 confirm – growth inhibitors of tim10-1 mutant yeast, confirmation, single concentration, luminescence, S. cerevisiae; shares compounds with tim10-1 inh; S. cerevisiae tim10-1 ts strain growth, BacTiter-Glo, 24 h; inhibition, % at 20 µM; 7,400 compounds, 56% hits; AID 463213, 2010;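 active means inhibition of yeast growth at or above a set limit in either of two repeat tests at 20 µM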;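 further: tim10-1 mutant grown at permissive 25 °C to find synthetic lethal compounds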
TIM10 conf – growth inhibitors of wild-type TIM10 yeast, confirmation, counter-screen for tim10-1 synthetic lethality project, single concentration, luminescence, S. cerevisiae. 4,600 compounds, 63% hits. shares compounds with TIM10 inh. inhibition, % at 10 µM. S. cerevisiae tim10 strain growth, BacTiter-Glo luminescence, 24 h;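 active means inhibition of yeast growth at or above a set limit in either of two replicates at 10 µM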; further: this counterscreen used the strain with wild-type TIM10
tim23-1 confirm – tim23-1 mutant yeast growth inhibitors, confirmation, luminescence, single concentration; shares compounds with tim23-1 inh; S. cerevisiae tim23-1 growth, BacTiter-Glo luminescence, 24 h; inhibition, % at 20 µM; 4,400 compounds, 83% hits;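 active means inhibition above about 39% in either of two replicate wells at 20 µM, limit read from the data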;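 further: temperature-sensitive tim23-1 mutant grown at 25 °C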
Of the large screens only hits and unclear results are named; the others gave an inactive call (follow-up assays come after a bar, where shown).

Cc1cc(C)cc(NC(=O)C2CCC(CNC(=O)[C@@H]3Cc4ccccc4CN3)CC2)c1 (stereo not given in full)	none
Cc1ccc(NC(=O)c2ccccc2OCC(=O)c2ccccc2)cc1	none
Cc1ccc2c(c1)Oc1ccc(NC(=O)CCl)cc1C(=O)N2	tim10-1 inh 43.0, TIM10 inh 50.4 | tim10-1 confirm 29.9 | TIM10 conf 32.6
CC(C)(C)C1CCC(=NNC(=O)C2COc3ccccc3O2)CC1 (stereo not given)	none (no result: NALP1 inh)
COc1ccc(S(=O)(=O)NCc2ccc(C)cc2)cc1	tim23-1 inh 56.2, tim10-1 inh 47.8 | tim10-1 confirm inactive | tim23-1 confirm 43.4
Cc1ccc(/C(N)=N/OC(=O)Cc2cccc3ccccc23)cc1	tim23-1 inh 50, tim10-1 inh 57, TIM10 inh 62 | tim10-1 confirm 58 | TIM10 conf 54 | tim23-1 confirm 46
O=C(CN1CCN(S(=O)(=O)c2ccccc2F)CC1)N1CCc2ccccc2C1	none (no result: NALP1 inh)
Cc1ccc2c(c1)N(CC(=O)NC1CCCCCC1)C(=O)c1cccnc1O2	none
O=C(NNc1nc2ccc(Cl)cc2s1)c1cc(-c2cccs2)nc2ccccc12	tim23-1 inh 51.6, tim10-1 inh 50.5 | tim10-1 confirm 34.6 | tim23-1 confirm 54.3
O=C(C(Cc1ccccc1)n1cccc1)N1CCCCC1 (stereo not given)	none
O=C1c2ccc(Oc3cccc([N+](=O)[O-])c3)cc2C(=O)N1c1ccccn1	tim23-1 inh 52, tim10-1 inh 46, TIM10 inh 62 | tim10-1 confirm 54 | TIM10 conf 42 | tim23-1 confirm 65
O=[N+]([O-])c1cc([N+](=O)[O-])c2cc3ccccc3nc2c1	tim23-1 inh 69.2, tim10-1 inh 75.3, TIM10 inh 86.2 | tim10-1 confirm 41.5 | TIM10 conf 96.8 | tim23-1 confirm 44.4
C=CCNC(=O)C1CCN(c2ccc(S(=O)(=O)N3CCOCC3)cc2[N+](=O)[O-])CC1	none
CCn1nc(C)cc1-c1nnc(Sc2ncc([N+](=O)[O-])s2)n1C	tim10-1 inh 65.7, TIM10 inh 50.1 | tim10-1 confirm 72.3 | TIM10 conf 55.3
COc1cc(N=c2ssnc2Cl)cc(OC)c1	tim23-1 inh 76, tim10-1 inh 55 | tim10-1 confirm 58 | tim23-1 confirm 79
O=C(NC(=S)NCCc1ccccc1)c1ccccc1	tim23-1 inh 55.4, tim10-1 inh 44.9, TIM10 inh 42.7 | tim10-1 confirm inactive | TIM10 conf 41.5 | tim23-1 confirm 47.7
Cn1cccc1/C=C1\CCc2ccccc2C1=O	none
N/C(=N\OC(=O)c1ccc(Cl)cc1Cl)c1ccccn1	tim23-1 inh 76.4, tim10-1 inh 41.1, TIM10 inh 72.0 | tim10-1 confirm inactive | TIM10 conf 75.2 | tim23-1 confirm 70.3
Cc1sc2ncn(CC(=O)OC(C)C)c(=O)c2c1C	none (no result: NLRP3 yeast inh, tim23-1 inh, tim10-1 inh, TIM10 inh)
O=C(NCCN1CCNC1=O)C1CCC(=O)N(CCc2ccc(Cl)cc2)C1 (stereo not given)	none
C/C(CC(=O)Nc1ccc(Cl)c(C(F)(F)F)c1)=N\NC(=O)c1ccccc1O	tim23-1 inh 56.9, tim10-1 inh 46.8 | tim10-1 confirm 39.0 | tim23-1 confirm 41.2
CC(=O)c1cccc(NC(=O)COc2cc(C)on2)c1	none (no result: NALP1 inh)
COc1ccc(S(=O)(=O)N2CCN(C(=O)c3oc4ccccc4c3C)CC2)cc1	tim23-1 inh 53, tim10-1 inh 57, TIM10 inh 44 | tim10-1 confirm 43 | TIM10 conf 55 | tim23-1 confirm 54
